# Source: PubChem BioAssay AID602399 (Sanford-Burnham Center for Chemical Genomics, 2012)
# Hit rate of the full screen: of about 360,000 compounds, about 2,800 (0.78%) were called active. No stated cut-off is given here; in the data, active means inhibition above about 26%; inactive means the rest. Shown is part of a subset that was picked to be rich in actives.
# Tested on: Nicotinate-nucleotide adenylyltransferase NadD (Staphylococcus aureus N315)
# Assay: inhibitors of S. aureus NadD, primary screen, biochemical, colorimetric, uHTS (AID 602399)
# Conditions: purified NadD enzyme, colorimetric absorbance read-out; at 20 µM; hits give high values
row,Structure (SMILES),inhibition
1,O=C1CC(c2cccc(Cl)c2)CC(O)=C1C=Nc1ccccc1 (centres undefined),-3.63% (inactive)
2,Cc1noc(C)c1NC(=O)Nc1ccc2c(c1)C(=O)N([C@H](C)CO)C[C@H](C)[C@@H](CN(C)C(=O)Nc1ccc(C(F)(F)F)cc1)O2,3.74% (inactive)
3,CC(C)C(=O)Nc1c2c(nn1-c1ccccc1)CSC2,-1.75% (inactive)
4,O=C1Nc2cc(C(=O)N3CCN(c4ccc(F)cc4)CC3)ccc2NC1CSCc1cccc(F)c1 (centres undefined),36.8% (active)
5,CC(=O)NC1(c2cccc(F)c2)CCN(CC(=O)NC(C)C)CC1,-2.5% (inactive)
6,Cc1ccc(C(=O)Nc2c(C#N)c(C)c(C)n2Cc2ccccc2)cc1,-7.87% (inactive)
7,CC(=O)c1c(C)n([O-])c2ccccc2[n+]1=O,4.16% (inactive)
8,CCCCN(C(=O)c1ccc(S(=O)(=O)N2CCOCC2)cc1)C1CCS(=O)(=O)C1 (centres undefined),-1.78% (inactive)
9,O=C1CSC(=S)N1/N=C/c1ccc(O)c([N+](=O)[O-])c1,5.51% (inactive)
10,Cc1nc(N)nc(Cl)c1CCC1OCCO1,-2.19% (inactive)
11,Cc1c(OC(C)C(=O)N[C@@H](Cc2ccccc2)C(=O)O)ccc2c3c(c(=O)oc12)CCCC3 (some centres undefined),3.9% (inactive)
12,COC(=O)CC(CC(=O)OC)n1cccc1,-1.87% (inactive)
13,O=C(COC(=O)c1ccc(Cl)nc1)NCc1ccc2c(c1)OCO2,0.8% (inactive)
14,COc1ccc(C2CC(c3ccccc3)=NN2C(=O)CSc2nccc(=O)[nH]2)cc1 (centres undefined),9.94% (inactive)
15,CCOc1ccc2nc(/N=C/c3nc(-c4ccccc4)oc3O)sc2c1,37% (active)
16,COc1cc(Cl)c(C)cc1NC(=O)[C@@H]1CCCN1C(=O)c1cccs1,-0.625% (inactive)
17,CC(C)CC1C(=O)N(Cc2cn(Cc3ccco3)nn2)CCS(=O)(=O)N1Cc1ccc(-c2ccc(Cl)c(Cl)c2)cc1 (centres undefined),35% (active)
18,CCc1ccc(-n2c(=S)sc3c(=O)n(-c4ccccc4OC)c(=S)[nH]c32)cc1,26.4% (active)
19,COc1ccc(N=Nc2ccc(O)c(P(=O)(c3ccccc3)c3ccccc3)c2)cc1,30.9% (active)
20,Nc1cccc(-c2cc(-c3ccccc3)nc(-c3cccc(N)c3)n2)c1,13.8% (inactive)
21,CCN(CC)S(=O)(=O)c1cccc(-c2n[nH]c(=S)n2/N=C/c2ccc(C(=O)OC)cc2)c1,24.3% (inactive)

row,Structure (SMILES),inhibition
1,COC(=O)CSc1nc2c(c(C3CC=CCC3)c1C#N)CCC2 (centres undefined),-1.38% (inactive)
2,CCCc1nc(SCC(=O)Nc2ccccc2OC)c2c(=O)n(C)c(=O)n(C)c2n1,-1.01% (inactive)
3,CC(C)Oc1c(Br)cc(Br)cc1/C=N/NC(N)=S,6.4% (inactive)
4,O=C(O)CCC(=O)NCc1ccc(C(=O)O)cc1,-1.86% (inactive)
5,CCn1cc(C(=O)NCC2CCCO2)c(=O)c2cc(S(=O)(=O)N3CCCCC3)ccc21 (centres undefined),8.79% (inactive)
6,Nc1[nH]c(=S)nc2nc(-c3ccccc3)c(-c3ccccc3)nc12,31.3% (active)
7,Cc1ccc(-n2c(SCC(=O)N/N=C/C=C/c3ccccc3[N+](=O)[O-])nc3ccccc3c2=O)cc1,35.1% (active)
8,Cc1cc(C)cc(N(CC(=O)Nc2c(C)n(C)n(-c3ccccc3)c2=O)S(C)(=O)=O)c1,0.515% (inactive)
9,Nc1nc2n(n1)C(c1ccco1)CC(c1ccc(Cl)c(Cl)c1)N2 (centres undefined),47.1% (active)
10,O=C1C2N=NN(CC(=O)N3N=C(c4cccc5ccccc45)CC3c3ccccc3)C2C(=O)N1c1ccccc1 (centres undefined),48.5% (active)
11,O=c1c([N+](=O)[O-])cccn1Cc1ccc(F)cc1Cl,-2.47% (inactive)
12,O=C(CSc1nnc(-c2cccnc2)n1Cc1ccco1)c1ccc(Cl)c(Cl)c1,30.6% (active)
13,CS(=O)(=O)N(CC(=O)N1CCCCCC1)c1cccc(Cl)c1Cl,-9.97% (inactive)
14,CC1=NN(C(=O)CCc2ccccc2O)C(O)(C(F)(F)F)C1 (centres undefined),17.6% (inactive)
15,COC(=O)[C@@]1(Cc2ccc(F)cc2)[C@H]2c3cc(C(=O)N4CCCC4)n(Cc4ccc(OC(F)(F)F)cc4)c3C[C@H]2CN1C(=O)c1ccccc1,13.9% (inactive)
16,Cc1ccc(Cn2c(=N)c(S(=O)(=O)c3ccc(C)cc3)cc3c(=O)n4ccccc4nc32)cc1,35.5% (active)
17,Cc1c(C(=O)N(C)CCc2cnn(C)c2)oc2c(F)cccc12,-0.376% (inactive)
18,Cc1ccc(C(=O)NNc2ncnc3ccccc23)cc1,-2.31% (inactive)
19,N#CNC1=NCN(CCc2ccccc2)CN1,3.37% (inactive)
20,COc1ccccc1CCNC(=O)C1CCN(C(=O)/C=C/c2ccccc2)CC1,1.36% (inactive)
21,Cc1cccn2c(CN(C)C3CCCc4ccccc43)c(C(=O)N3CCOCC3)nc12 (centres undefined),-3.79% (inactive)

row,Structure (SMILES),inhibition
1,COc1ccc(-c2nn(-c3ccccc3)cc2/C=N/Nc2ccccn2)cc1OC,30.9% (active)
2,O=C(N/N=C/c1ccccn1)c1cccc(NC(=O)c2ccc(Cl)cc2)c1,6.47% (inactive)
3,O=S(=O)(NN=C1CCCCCCC1)c1ccc(Br)cc1,-0.0867% (inactive)
4,Cc1ccc(Cl)c(NC(=O)CN(C)CC(=O)Nc2ccc(F)c(F)c2F)c1Cl,2.14% (inactive)
5,CCCn1c(C(C)Nc2nc(-c3ccc(C)cc3)cs2)nc2cc(Cl)c(N3CCCCC3)cc21 (centres undefined),30.3% (active)
6,CCOc1cc(/C=C2/N=C(c3ccc(C(C)(C)C)cc3)OC2=O)cc(Cl)c1OS(C)(=O)=O,71.7% (active)
7,CC(=O)Nc1ccc(S(=O)(=O)N2CCC(C(=O)NC3CC3)CC2)cc1,3.08% (inactive)
8,CN(C)c1nc(N)nc(Cn2nnc(-c3ccc(C(F)(F)F)cc3)n2)n1,-3.29% (inactive)
9,CCCCC[C@H](C)N1C[C@@H](COCc2ccccc2)Oc2cc(N3CCC[C@@H]3CO)ccc2S1(=O)=O,1.75% (inactive)
10,CCC(NC(=O)c1cc(COc2ccc(F)c(F)c2)on1)c1ccncc1 (centres undefined),48.1% (active)
11,O=C(COC(=O)CCCNC(=O)c1ccc(Cl)cc1)Nc1cc(Cl)ccc1Cl,-4.1% (inactive)
12,COC(=O)c1ccc(COC(=O)c2cnccn2)cc1,-0.176% (inactive)
13,NC(c1csc(NC(=O)Nc2ccccc2Oc2ccccc2)n1)c1ccccc1Cl (centres undefined),40.7% (active)
14,CSc1nc(-c2ccco2)nn1C(=O)c1ccccc1Cl,-4.61% (inactive)
15,CC1=NN(c2cccc(Cl)c2)C(=O)C12CC(C)=C(C)CS2 (centres undefined),-3.46% (inactive)
16,C[C@H](CO)N1C[C@H](C)[C@H](CN(C)C(=O)Nc2ccc(C(F)(F)F)cc2)Oc2c(NC(=O)c3ccncc3)cccc2C1=O,34% (active)
17,O=C(c1ccc(C(F)(F)F)cc1)N1CCC(=O)N([C@H](COCc2ccccc2)Cc2ccccc2)CC1,-5.31% (inactive)
18,COc1cc(OC)cc(C(=O)NNC(=O)Cc2cccs2)c1,10.7% (inactive)
19,Cc1cccc(NC(=O)CSC(N)=O)c1C,-2.73% (inactive)
20,COc1cc(C(=O)Nn2c(O)c(C3=c4ccccc4=NC3=O)sc2=S)ccc1O,9.44% (inactive)
21,O=C(Nc1ccc(C(=O)O)cc1)/C(=C\c1ccccc1)NC(=O)c1ccc(Br)cc1,-2.9% (inactive)

row,Structure (SMILES),inhibition
1,COCCNC(=O)/C(C#N)=C/c1cccc(OCc2ccccc2)c1,-8.65% (inactive)
2,C/C(=N\NC(=O)COc1c(C)cccc1C)c1cccs1,-5.85% (inactive)
3,Cc1noc(NS(=O)(=O)c2ccc(NC(=O)c3oc4ccc(F)cc4c3C)cc2)c1C,0% (inactive)
4,S=c1[nH]nc(Nc2ccccc2)s1,31% (active)
5,NNC(=O)c1ccc(COCC(F)(F)C(F)F)cc1,0.345% (inactive)
6,COc1cc(-c2noc(C3CCCN(S(=O)(=O)c4cccc(Cl)c4)C3)n2)cc(OC)c1OC (centres undefined),-12.5% (inactive)
7,O=C1NC(O)CCN1C1CC(O)C(CO)O1 (centres undefined),-1.72% (inactive)
8,NC(=O)C1CC(=O)N(c2ccc(OCC(=O)NCc3ccccc3)cc2)C1 (centres undefined),1.55% (inactive)
9,O=C(C[C@H]1C/C=C\C[C@@H](NC(=O)OCC2c3ccccc3-c3ccccc32)C(=O)O[C@@H](c2ccccc2)CNC1=O)N[C@H](CO)Cc1ccccc1,10.3% (inactive)
10,COc1ccc(/C(=N\O)c2nccc3cc(OC)c(OC)cc23)cc1OC,-0.658% (inactive)
11,O=C1N(c2ccccc2)C(=Nc2ccccc2)SC12CC2,-4.95% (inactive)
12,CCOc1ccc(NC(=O)c2ccc(NC(=O)COC(=O)c3ccc(NC(=O)CC#N)cc3)cc2)cc1,39.8% (active)
13,COC(=O)c1cn(C)c2ccc(S(=O)(=O)N3CC(C)CC(C)C3)cc2c1=O (centres undefined),0.79% (inactive)
14,COC(=O)c1ccc(C(=O)OC)c(NC(=S)N2CCN(c3ccc(F)cc3)CC2)c1,-1.25% (inactive)
15,CNC(=O)C1CCN(S(=O)(=O)c2c(C)noc2/C=C/c2cccc(C)c2)CC1,-4.39% (inactive)
16,O=C(c1ccc(CS(=O)(=O)c2ccccc2)o1)N1CCN(c2ccccc2)CC1,1.5% (inactive)
17,N#C/C(C(=O)N1CCOCC1)=C1/SC(Cc2ccc(F)cc2)C(=O)N1c1ccccc1 (centres undefined),5.64% (inactive)
18,CC1(C)C(C=C(Cl)Cl)C1C(=O)NC(O)C(=O)c1ccccc1 (centres undefined),-1.25% (inactive)
19,CCOc1ccc(S(=O)(=O)N2CCCCC2)cc1NC(=O)CN1CCCC1c1cccs1 (centres undefined),5.31% (inactive)
20,Cc1ccc(N=C2NC(=O)/C(=C/C=C/c3ccco3)S2)cc1C,37.2% (active)
21,Cc1ccc(Cl)cc1NC(=O)C1CCN(S(C)(=O)=O)CC1,-1.83% (inactive)
